Compound activity as filed in PubChem.
NTR1 agonist – agonists of human neurotensin receptor NTR1; P30989; NTR1-U2OS beta-arrestin-GFP spot imaging, agonist mode; activation, % at 20 µM; actives 0.17% (n = 330,000);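 active means activation at or above 40% of the spot to cytoplasm intensity ratio, with at least 20 cells analyzed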
APOBEC3G inh – blocks human APOBEC3G single-stranded DNA deamination; Q9HC16; recombinant A3G, ssDNA deamination FAM/TAMRA fluorescence; inhibition, % at 20 µM; actives 0.28% (n = 330,000);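 active means inhibition of at least 40% at 20 µM, with no more than 30% in the related APOBEC3A deaminase screen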
AHR act – activators of human aryl hydrocarbon receptor. AHR-responsive luciferase reporter cells, luminescence. activation, % at 5 µM. actives 2.5% (n = 320,000). AID 2796; in the data active means activation above about 47%
A3A deaminase – inhibitors of human APOBEC3A DNA deaminase; P31941; recombinant A3A, FAM/TAMRA ssDNA deamination fluorescence; inhibition, % at 20 µM; actives 0.41% (n = 330,000); AID 493011;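 active means at least 40% inhibition at 20 µM here, with at most 30% in a related deaminase screen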
AHR act cf – confirmation of human aryl hydrocarbon receptor activators | shares compounds with AHR act | human cells, AHR-responsive luciferase reporter, luminescence | activation, % at 9 µM | actives 87% (n = 2,300) | AID 2845; in the data active means activation above about 49%;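 further: HepG2 hepatoma cells carrying a DRE-driven firefly luciferase reporter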
PXR counter – PXR activation, counter-screen for AHR activators; shares compounds with AHR act; cell-based PXR reporter, luciferase luminescence; activation, % at 11.6 µM; actives 88% (n = 2,300); in the data active means activation above about 11%;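 further: human hepatoma DPX-2 cells expressing full-length human PXR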
Target sequence (O75469 whole entry, looked up): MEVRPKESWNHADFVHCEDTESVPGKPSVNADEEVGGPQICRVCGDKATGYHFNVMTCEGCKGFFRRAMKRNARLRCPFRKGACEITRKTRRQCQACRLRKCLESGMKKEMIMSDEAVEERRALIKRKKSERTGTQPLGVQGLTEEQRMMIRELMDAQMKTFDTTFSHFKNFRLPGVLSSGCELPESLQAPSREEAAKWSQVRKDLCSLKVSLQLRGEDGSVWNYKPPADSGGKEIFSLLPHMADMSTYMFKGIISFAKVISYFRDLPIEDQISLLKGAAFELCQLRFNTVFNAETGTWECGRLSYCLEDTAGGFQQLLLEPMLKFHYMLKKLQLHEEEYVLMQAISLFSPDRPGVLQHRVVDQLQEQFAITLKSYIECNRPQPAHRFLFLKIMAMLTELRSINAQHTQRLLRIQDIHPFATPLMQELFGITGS
Of the large screens only hits and unclear results are named; the others gave an inactive call (follow-up assays come after a bar, where shown). Only some compounds are listed: those with a hit (about 3.2% of all), similar ones and a draw of the others.

CCCSc1nn2c(=O)c3ccccc3nc2s1	none
Cc1sc(NC(=O)C2=COCCO2)nc1-c1ccc(Br)cc1	AHR act 99 | AHR act cf 94 | PXR counter 34
Cc1ccccc1NC(=O)NC1(C(=O)N2CCN(C)CC2)CCCCC1	none
OCCCCNCc1cc(Br)ccc1OCc1ccccc1	none
COc1ccc(Oc2nc(-c3ccncc3)nc3ccccc23)cc1	none
OCCNCc1cc(Br)ccc1OCc1ccccc1Cl	AHR act 119 | AHR act cf 85 | PXR counter 40
COc1ccc(S(=O)(=O)N2CCN(C(=O)c3ccco3)CC2)c(C)c1C	none
CC(C)C[C@@H](C(=O)N[C@@H](C(=O)O)c1ccccc1)N1C(=O)N2CCc3c([nH]c4ccccc34)[C@@]2(C)C1=O	none
O=[N+]([O-])c1cccn2cc(-c3ccc(Br)cc3)nc12	AHR act 107 | AHR act cf 214 | PXR counter 17
COc1ccc(C(=O)O/N=C(\N)c2ccccc2)c(OC)c1	AHR act 97 | AHR act cf 56 | PXR counter inactive
Cc1ccccc1NC(=O)C(=O)NNC(=O)COc1ccc2ccccc2c1	none
CC1=CC2=NC(=O)/C(=C\c3ccc(-c4cccc(Cl)c4)o3)C(=N)N2O1	AHR act 70
C[n+]1c2n(c3ccccc31)N=C(c1ccc(Br)cc1)CS2	AHR act 60
CC1(C)C2CCC1(CS(=O)(=O)Nc1ccc(S(=O)(=O)N3CCCCC3)cc1)C(=O)C2 (configuration not stated)	none
COc1cccc(C(=O)NN2C(=S)N(c3ccccc3)C(=O)C2CC(N)=O)c1 (configuration not stated)	none
Cn1c(SCC(=O)N2CCOCC2)nc2c(c1=O)SCC2	none
COc1cc2c(cc1NC(=O)COC(=O)c1ccccc1)oc1ccccc12	none
COc1cc(N/C(N)=N/c2nc(C)cc(C)n2)c(OC)cc1Cl	AHR act 54
O=C(Nc1cccc(Cl)c1)N1CCc2ccccc2C1	AHR act 114.0 | AHR act cf 118.1 | PXR counter 29.8
O=C(NCCCN1CCCC1=O)c1ccc(NS(=O)(=O)c2ccccc2)cc1	none
Cc1ccc(OCCN2C(=O)CSC2=O)cc1	none
COc1ccc(NC(=O)c2ccc(C)cc2)c(OC)c1	AHR act 120 | AHR act cf 96
CCCc1nnc(NC(=S)Nc2ccccc2)s1	none
O=[N+]([O-])c1ccc(-c2nc(NCc3ccccc3)c3ccccc3n2)cc1	none
COCCCn1c(C)cc(C(=O)COC(=O)C23CC4CC(CC(O)(C4)C2)C3)c1C	none (no result: AHR act)
O=C(Nc1ccc(Cl)cc1)c1sccc1-n1cccc1	AHR act 138 | AHR act cf 145 | PXR counter 28
O=C(COc1ccc(Br)cc1CNCCc1ccccc1)NCc1ccccc1	AHR act 114 | AHR act cf 90 | PXR counter 44
COc1ccc(NC(=O)c2cc3c([nH]c4ccccc43)c(C)n2)cc1	AHR act 85 | AHR act cf 88 | PXR counter 15
CC12CCC(=O)N1C(C(=O)Nc1nc3c(F)cc(F)cc3s1)CS2 (configuration not stated)	AHR act 97 | AHR act cf 79 | PXR counter 151
Cc1ccc2c(c1)[nH]c1c(=O)n(CCN3CCCCC3)cnc12	AHR act 94 | AHR act cf 105 | PXR counter 76
O=c1[nH]c(=O)c2ncc(-c3ccc(Cl)cc3)nc2[nH]1	none
CCCOc1ccc(Oc2nc(-c3ccncc3)nc3ccccc23)cc1	none
COc1ccccc1N/C(=N/S(=O)(=O)c1ccc(C)cc1)c1ccccc1	none
C=CCCC(=O)Nc1nc(C)c(-c2csc(Nc3cccc(OC)c3)n2)s1	AHR act 301 | AHR act cf 100 | PXR counter 14
CN1C(=O)/C(=C/c2ccccc2OCc2cccc(F)c2)NC1=S	AHR act 96.7 | AHR act cf 74.1 | PXR counter 34.9
O=C(NN=C1CCCC1)c1cccc(Br)c1	none
O=C(Nc1ccccc1)c1cc([N+](=O)[O-])ccc1NCc1cccnc1	AHR act 83 | AHR act cf 104 | PXR counter 41
Cc1ccc(S(=O)(=O)NC(CC(=O)O)c2cccs2)cc1 (configuration not stated)	none
COc1ccc(N(CCN2C(=O)c3ccccc3C2=O)C(=O)c2cccc([N+](=O)[O-])c2)cc1	none
Cc1cc(C(F)(F)F)n2ncc(-c3ccc(F)cc3)c2n1	AHR act 88 | AHR act cf 120 | PXR counter 23
COC(=O)c1sccc1NC(=O)c1ccc(C(C)C)cc1	AHR act 95.4 | AHR act cf 96.9 | PXR counter 14.8
CC(C)(C)c1cnnn1-c1ccc(/C=N/Nc2ccc([N+](=O)[O-])cc2)cc1	AHR act 83 | AHR act cf 55 | PXR counter 35
O=C(O)c1cccc2c(/C=N/Nc3ccccn3)c[nH]c12	none
O=C(NCC1CCCO1)C1CC(=O)N(c2ccccc2)C1 (configuration not stated)	none
O=C(NCc1ccccc1F)C1CCCN(c2cnccn2)C1 (configuration not stated)	none
O=[N+]([O-])c1cccc2ccc(/C=C/c3ccc(C(F)(F)F)cc3)nc12	AHR act 82 | AHR act cf 96 | PXR counter 15
Cc1ccc(-c2nc3cccnc3s2)cc1NS(=O)(=O)c1ccc2c(c1)CCCC2	AHR act 92.9 | AHR act cf 56.5 | PXR counter 154.3
COc1cc2c(cc1NC(=O)C(C)Sc1ccc(NC(C)=O)cc1)oc1ccccc12 (configuration not stated)	none
O=C(COc1cc(F)ccc1[N+](=O)[O-])NCCCc1ccccc1	none
O=C(c1ccco1)c1coc2c1cc(O)c1ccccc12	AHR act 89 | AHR act cf 120 | PXR counter 18
O=C(Cc1c(F)cccc1Cl)NNC(=O)Nc1ccc2c(c1)OCO2	AHR act 53
CC/C(=N/O)c1cnnc(SC)n1	none
O=C(Nc1cccc(-c2cn3ccsc3n2)c1)c1ccccc1	AHR act 81.7 | AHR act cf 72.1 | PXR counter 14.0
S=c1[nH]nc(-c2cc(-c3ccccc3)n[nH]2)n1/N=C/c1cccs1	AHR act 132 | AHR act cf 128 | PXR counter 39
O=C(CSc1nc2ncc(Cl)cc2[nH]1)N1CCC(Cc2ccccc2)CC1	none
CC1S/C(=C(\C#N)C(N)=O)N(c2ccc(F)cc2)C1=O (configuration not stated)	AHR act 97.0 | AHR act cf 121.6 | PXR counter 14.6
O=C(CSc1nc2nn(-c3ccccc3)c(=O)c-2c2n1CCCCC2)Nc1ccc(F)c(F)c1	none
S=c1[nH]nc(-c2ccco2)n1/N=C/C(Cl)=C/c1ccccc1	none
Cc1cc(Nc2ccc(F)cc2)n2nc(C)nc2n1	none
CN(C)S(=O)(=O)Oc1ccc(Cl)cc1C(=O)Nc1ccc(F)cc1F	AHR act 81 | AHR act cf 81 | PXR counter 191
CC1CCCC(NC(=S)Nc2cccc(S(=O)(=O)N(C)C)c2)C1C (configuration not stated)	none
Cc1sc(N/N=C/c2ccco2)nc1-c1ccccc1	AHR act 170 | AHR act cf 80 | PXR counter 31
COc1ccc(CCNC(=O)CC2Oc3ccc(Cl)cc3NC2=O)cc1OC (configuration not stated)	AHR act 97.8 | AHR act cf inactive | PXR counter 45.8
Cc1cc(OCCn2ccnc2)cc(C)c1Cl	AHR act 80 | AHR act cf 55 | PXR counter 16
Cc1c(C(=O)NCc2ccccc2CN2CCCC2)oc2c(F)cccc12	AHR act 80.3 | AHR act cf 95.4 | PXR counter 38.5
CCCCN(C(=O)Cc1cccc(F)c1)c1c(N)n(CCC)c(=O)[nH]c1=O	none
O=c1cc(-c2ccco2)oc2c1ccc1ccccc12	AHR act 79.3 | AHR act cf 60.9 | PXR counter 24.6
Cc1ccc(C(=O)NCCCN2CCOCC2)c(Cl)c1	none
